Sampled rows, rich in hits. Any-hit rate of the full collection: about 2.2%.
PLK1 PBD inh: blocks phosphopeptide binding to human Plk1 polo box domain; 97,000 compounds, 0.13% hits; inhibition, %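 (tested at about 20 µM)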; Plk1 PBD phosphopeptide binding, fluorescence polarization; in the data active = inhibition above about 34%, passing the limit was not always enough
Pyk2 oligo antag: antagonists of human Pyk2 oligomerization. Q293 cells, Pyk2 FERM NanoBiT luminescence; stronger effect = lower value. z-score (the deposit names both 25 µM and 10 µM). 99,000 compounds, 0.83% hits;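 active = Z-score of -3 or lower, scaled per plate to the spread of control and sample wells; inactive = z-score above -3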;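 also: negative z-score means lost luminescence so less FERM oligomerization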
Target sequence (Q14289 whole entry, looked up): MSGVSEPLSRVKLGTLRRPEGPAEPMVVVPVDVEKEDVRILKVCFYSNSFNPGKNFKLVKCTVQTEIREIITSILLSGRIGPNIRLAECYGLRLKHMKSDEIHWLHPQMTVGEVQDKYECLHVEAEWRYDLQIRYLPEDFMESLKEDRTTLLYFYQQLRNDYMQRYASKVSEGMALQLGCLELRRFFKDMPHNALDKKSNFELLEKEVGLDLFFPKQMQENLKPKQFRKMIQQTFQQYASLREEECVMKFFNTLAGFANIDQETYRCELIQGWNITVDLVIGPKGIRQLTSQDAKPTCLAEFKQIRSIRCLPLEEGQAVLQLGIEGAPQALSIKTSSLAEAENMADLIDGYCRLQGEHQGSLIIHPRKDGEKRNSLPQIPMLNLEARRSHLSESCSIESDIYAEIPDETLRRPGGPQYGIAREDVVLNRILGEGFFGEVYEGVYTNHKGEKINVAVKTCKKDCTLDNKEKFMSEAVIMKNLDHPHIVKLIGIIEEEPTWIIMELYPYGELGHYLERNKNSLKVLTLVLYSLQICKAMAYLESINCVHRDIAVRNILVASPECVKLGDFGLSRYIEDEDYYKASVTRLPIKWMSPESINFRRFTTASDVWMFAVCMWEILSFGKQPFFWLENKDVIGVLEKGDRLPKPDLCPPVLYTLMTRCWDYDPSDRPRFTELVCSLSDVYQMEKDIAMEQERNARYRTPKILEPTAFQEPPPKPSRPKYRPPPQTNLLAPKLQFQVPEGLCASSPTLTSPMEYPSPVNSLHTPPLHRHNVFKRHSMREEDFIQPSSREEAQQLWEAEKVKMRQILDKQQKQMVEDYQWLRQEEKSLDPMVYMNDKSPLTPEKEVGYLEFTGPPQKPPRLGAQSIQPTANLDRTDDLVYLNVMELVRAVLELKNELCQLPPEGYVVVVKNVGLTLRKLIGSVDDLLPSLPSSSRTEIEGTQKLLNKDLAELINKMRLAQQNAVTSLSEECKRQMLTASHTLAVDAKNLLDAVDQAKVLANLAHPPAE
IL1B NFkB inh: blocks IL-1B driven NFkB nuclear translocation in HUVEC cells | inhibition, % at 2 µM | AID 796 | HUVEC IL-1B NFkB p65 nuclear translocation imaging | 94,000 compounds, 0.43% hits;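 active = inhibition above about 30% together with a positive call from visual inspection of the well image, limit read from the data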;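 also: nuclear over cytoplasmic p65 intensity ratio measured by imaging; 0% = IL-1B stimulated DMSO wells and 100% = unstimulated DMSO wells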
HUVEC tox IL1B: HUVEC cytotoxicity counter-screen, IL-1B stimulated. cell count reduction, % at 2 µM. HUVEC cell count loss, Hoechst imaging. AID 845. 94,000 compounds, 0.41% hits;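 active = cell count reduction more than 3 SD above the screen-wide mean, cut at about 70% in these data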;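 also: normalized per plate to untreated control cells as the no-loss baseline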
PLK1 inh: PLK1 (human) kinase inhibition | P53350 | recombinant PLK1 kinase, TR-FRET peptide phosphorylation | inhibition, % at 10 µM | 97,000 compounds, 0.53% hits;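 active = inhibition of 50% or more in the single-concentration screen; inactive = inhibition below 50%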;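 also: 0% = DMSO max control and 100% = H-89 dihydrochloride min control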
IL1B NFkB pot: enhances IL-1B driven NFkB nuclear translocation. 94,000 compounds, 0.3% hits. AID 819. HUVEC IL-1B NFkB p65 nuclear translocation imaging. activation, % at 2 µM;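 active = activation above 40%, about the mean plus 3 SD, also judged a hit on visual image review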;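 also: percent activation is computed from the nuclear over cytoplasmic p65 intensity ratio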
* = called active by the depositor; · = not tested or not shown.

SMILES | PLK1 PBD inh | Pyk2 oligo antag | IL1B NFkB inh | HUVEC tox IL1B | PLK1 inh | IL1B NFkB pot
Cc1ccc2nc(SCc3nc4c(cnn4-c4ccccc4)c(=O)[nH]3)[nH]c2c1 | 5 | -1.8 | -5 | -16 | 54* | 5
CCCCNC(=O)CS(=O)Cc1nc(-c2cccc(Cl)c2)oc1C (configuration not stated) | -1 | · | · | · | 65* | ·
O=C1CCc2nc3sc4c(c3c(=O)n2N1)CCCC4 | 4 | · | -5 | 18 | -13 | 5
COc1ccc(-c2nc(CN3CCC(C(=O)N4CCc5ccccc54)CC3)c(C)o2)cc1OC | -10 | · | · | · | 61* | ·
O=C(c1cccc(C(F)(F)F)c1)N1CCOC12CCN(c1ncc(C(F)(F)F)cc1Cl)CC2 | -4 | 1.5 | 33* | -15 | -3 | -33
COc1ccc(OC)c(N(CC(=O)Nc2cccnc2)S(=O)(=O)c2ccc(C)cc2)c1 | 3 | 0.44 | 60* | 2 | -6 | -59
CC1(C)Cc2ccccc2C(N)=C1C#N | -4 | 1.3 | -13 | -50 | -5 | 13
FC(F)(F)c1nc(-c2ccncc2)ncc1-c1nnnn1-c1ccccc1 | 0 | 0.52 | -9 | -38 | -4 | 9
COc1cccc(C(=O)NC(Cc2ccccc2)c2ccc3c(c2)OCCCO3)c1 (configuration not stated) | -19 | -0.65 | -12 | 8 | -14 | 12
CCN(CC)c1ccc2cc(-c3nc4ccccc4n3C)c(=O)oc2c1 | -11 | -1.4 | 34* | 59 | -36 | -34
CC1=C(C(=O)OCc2ccc3c(c2)OCO3)C(c2ccc(Cl)cc2)NC(=O)N1 (configuration not stated) | -11 | -3.2* | 8 | 22 | -6 | -8
CCn1cc(C(=O)N2CCOCC2)c(=O)c2cc(S(=O)(=O)N(C)C)ccc21 | 24 | · | · | · | 69* | ·
O=C(CCN1CCCCC1)NCC1OCCc2ccccc21 (configuration not stated) | 4 | 0.06 | -21 | -42 | -10 | 21
C=C(c1ccc(O)cc1)c1ccc(O)cc1 | -22 | -4.6* | -25 | 3 | 7 | 25
O=C(OCn1ncc(Cl)c(Cl)c1=O)c1ccc(C(F)(F)F)cc1 | -18 | 1.2 | 41* | 2 | -16 | -41
COc1ccc(CNC(=O)CS(=O)Cc2nc(-c3ccccc3C)oc2C)cc1 (configuration not stated) | -1 | · | · | · | 67* | ·
CCc1ccc(NC(=O)CSC2=C(C#N)C(c3ccco3)C3=C(CCCC3=O)N2)cc1 (configuration not stated) | 7 | -1.8 | 2 | 21 | -8 | -2
Cc1cccc(N(C(=O)c2sc(C)nc2C)C(C(=O)NCc2ccco2)c2ccccc2)c1 (configuration not stated) | 17 | -1.3 | -47 | 2 | 1 | 47*
CCOC(=O)C1=C(c2ccccc2)NC(SCC(=O)Nc2ccccc2C)=C(C#N)C1c1ccco1 (configuration not stated) | 10 | -3.7* | 2 | 23 | -6 | -2
Cc1oc(-c2ccc(Cl)cc2)nc1CS(=O)CC(=O)NCCCN(C)C1CCCCC1 (configuration not stated) | 4 | 0.52 | -11 | -24 | 4 | 11
CCOC(=O)c1nn(-c2ccc(F)cc2)c2nc(-c3ccccc3)c(C#N)c(=O)n12 | · | 0.11 | · | · | · | ·
CCCc1oc(C(=O)O)cc1CN1CCOCC1 | -19 | 0.84 | 32* | 14 | -8 | -32
CCOc1cc(N2CCOCC2)c(OCC)cc1NC(=O)Cc1cccc2ccccc12 | -7 | -0.45 | -63 | 20 | -5 | 63*
CCC(C)c1ccc(Nc2ncccc2C#N)cc1 (configuration not stated) | -1 | 0.55 | · | · | -13 | ·
O=[N+]([O-])c1nn(-c2ccc3c(c2)OCCO3)n(O)c1=Nc1ccc(Cl)cc1 | 9 | -3.4* | 8 | 47 | -6 | -8
SMILES | PLK1 PBD inh | Pyk2 oligo antag | IL1B NFkB inh | HUVEC tox IL1B | PLK1 inh | IL1B NFkB pot
O=C(Nc1ccc(-c2cn3ccsc3n2)cc1)c1ccc(F)c(S(=O)(=O)N2CCOCC2)c1 | 18 | -3.7* | 5 | -13 | -7 | -5
C=CCNC(=O)c1nc2ccccc2s1 | 4 | 1.3 | -3 | 13 | -9 | 3
CCOC(=O)C1=C(C)C(c2ccccc2OC)NC(=S)N1 (configuration not stated) | 14 | -0.62 | 9 | -29 | 6 | -9
Cc1ccc(NC(=O)COC(=O)CCC(=O)c2cccs2)cc1S(=O)(=O)N1CCOCC1 | -28 | 0.67 | -48 | -18 | -14 | 48*
Cc1c(C(=O)NCCc2ccccc2)oc2ccc(S(=O)(=O)N3CCC4(CC3)OCCO4)cc12 | 9 | -0.41 | 10 | 8 | -8 | -10
CC(Nc1ccc(Br)cn1)c1cc(Cl)ccc1O (configuration not stated) | -10 | -3.5* | 0 | 34 | -9 | 0
COc1cccc(C(O)c2cnc(C(C)C)n2C)c1OC (configuration not stated) | · | 1 | · | · | · | ·
O=C(Nc1ccccc1)c1ccc(F)c(S(=O)(=O)N2CCOCC2)c1 | · | 0.84 | · | · | · | ·
CCn1cc(/C=N/N=C2\CCC3C4CCc5cc(O)ccc5C4CC[C@]23C)c(C)n1 (some centres not stated) | 5 | -0.48 | 0 | 8 | -13 | 1
COCc1[nH]nc2c1C(c1ccccc1Cl)C(C#N)=C(N)O2 (configuration not stated) | -6 | 1 | 12 | 88* | 8 | -12
Cc1ccc(-c2nc3cnccn3c2Nc2c(C)cccc2C)o1 | -19 | · | 3 | -24 | -6 | -3
CCOc1ccc2nc(NC(=O)c3ccc(OC)c(S(=O)(=O)N4CCOCC4)c3)sc2c1 | -3 | -3.7* | -1 | 4 | -8 | 1
COc1ccc(NC(=O)c2cc3c(-c4ccc(OC)c(OC)c4)nn(C)c3s2)cc1OC | 6 | -3* | -18 | -18 | 0 | 18
COCCn1nnnc1C(c1ccccc1OC)N1CCN(c2ccccc2F)CC1 (configuration not stated) | -17 | -2.8 | -1 | 23 | -12 | 1
COc1ccc(C(c2nnnn2Cc2cccs2)N2CCN(c3ccccc3F)CC2)cc1OC (configuration not stated) | · | -3.6* | · | · | · | ·
CCCn1nc([N+](=O)[O-])c(C(C#N)c2nc3ccccc3s2)c(Cl)c1=O (configuration not stated) | -36 | -3.2* | 1 | -7 | -1 | -1
Cc1cc(S(=O)(=O)Nc2cccc(O)c2)c(C)s1 | 14 | 0.04 | -16 | 2 | -2 | 16
Cc1cccc(N(C(=O)Nc2ccccc2)C2=NCC(C)S2)c1 (configuration not stated) | -11 | · | · | · | 67* | ·
CC1(C)COC(c2ccc(F)c([N+](=O)[O-])c2)=N1 | · | -0.54 | · | · | · | ·
COc1ccc(CCN2C(=NC(=O)CCC(=O)O)SC3CS(=O)(=O)CC32)cc1 (configuration not stated) | 16 | 1.1 | -2 | -13 | -1 | 2
Cc1ccc(NC(=O)Cn2cnc3sc(C(=O)NCc4ccco4)c(C)c3c2=O)cc1Cl | -2 | -3.3* | -8 | 5 | 5 | 8
Cc1ccc2nc(SCCC(=O)O)cc(C)c2c1 | 12 | 0.38 | 5 | 18 | -1 | -5

Source: PubChem (several laboratories)
